PINK1 modulator – PINK1 expression modulation; PINK1 immunofluorescence, high-content cytometry, 24 h; Potency, µM (highest dose often 76.6 µM), actives largely listed as activators; actives 0.2% (n = 410,000); AID 624263; active = well fitted activation curve with a large enough effect; inconclusive = small, poorly fitted or top-dose-only effect; cell line not stated here; also: nearly all actives have a fitted effect of over 65% in size
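Readout is PINK1 immunofluorescence, quantified alongside mitochondrial, cell and nuclear markers by laser-scanning microplate cytometry. Cells from a stable line were exposed to compound titrations (5 concentrations) for 24 hours, with CCCP controls.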
SW480 rerep – induces DNA re-replication in SW480 colon adenocarcinoma cells. SW480 DNA re-replication, Hoechst DNA content imaging, 48 h. Potency, µM (series often up to 46.1 µM), most hits filed as activators. actives 1.8% (n = 340,000). AID 624297; also: nearly all actives have a fitted effect of over 55% in size
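Image-based DNA-content assay: after two days of treatment, nuclei were labelled with the DNA dye Hoechst and imaged, and hits were compounds raising the count of nuclei showing high fluorescence intensity.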
KB-V1 cytotox – kills drug-selected multidrug resistant KB-V1 cells | KB-V1 MDR cells viability, CellTiter-Glo, 72 h | Potency, µM (top dose mostly 46.1 µM), most hits filed as cytotoxic | actives 3.4% (n = 400,000) | AID 1347076; also: nearly all actives have a fitted effect of over 60% in size
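Drug-selected KB-V1 cells, grown in DMEM lacking phenol red with 10% FBS, receive compound titrations; after three days at 37 degrees C, surviving cell ATP is quantified by CellTiter-Glo luminescence and responses normalized and curve-fitted.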
PTAP TSG101 blk – blocks PTAP/TSG101 interaction to inhibit HIV-1 budding | Q99816 | Fluorescence polarization, FITC-PTAP peptide / Tsg101 binding | Potency, µM (highest dose often 115 µM), hits mostly inhibitors | 340,000 tested, under 10 active | AID 493005; active = well fitted inhibition curve with a large enough effect in the main read-out, with a control signal flat, not every such curve was filed as active; inconclusive = small, poorly fitted or top-dose-only effect, or effect the other way, or a change in a side signal; inactive = no such curve, though single readings can be large or run the other way
Target sequence (Q99816 whole entry, looked up): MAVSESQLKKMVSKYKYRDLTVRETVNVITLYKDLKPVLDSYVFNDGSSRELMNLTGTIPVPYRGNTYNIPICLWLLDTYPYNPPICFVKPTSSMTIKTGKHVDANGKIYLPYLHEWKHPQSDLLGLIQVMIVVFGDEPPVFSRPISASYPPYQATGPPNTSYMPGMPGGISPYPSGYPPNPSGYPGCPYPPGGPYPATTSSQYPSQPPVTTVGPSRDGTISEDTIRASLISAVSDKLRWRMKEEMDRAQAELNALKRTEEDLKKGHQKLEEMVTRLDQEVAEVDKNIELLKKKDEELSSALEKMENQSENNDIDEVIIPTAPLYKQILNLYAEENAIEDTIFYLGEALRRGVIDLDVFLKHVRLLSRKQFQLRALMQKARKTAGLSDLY
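Compounds were pin-transferred onto Tsg101 binding domain (10 uM final) in HEPES pH 7.5 buffer, then FITC-PTAP peptide was added at 50 nM final. After 20 min at RT, polarization reported peptide displacement across a qHTS concentration series.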
KB-3-1 cytotox – kills parental KB-3-1 adenocarcinoma cells; KB-3-1 viability, CellTiter-Glo ATP luminescence, 72 h; Potency, µM (highest dose often 46.1 µM), usual class: cytotoxic; actives 1.4% (n = 400,000); also: nearly all actives have a fitted effect of over 60% in size
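72 h, 37 °C compound treatment of KB-3-1 parental cells; CellTiter-Glo added, 10 min, luminescence read. Data corrected against DMSO-only plates and normalized before curve fitting.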
MCF10A rerep – inducers of DNA re-replication in MCF 10A breast cells; MCF 10A DNA re-replication, Hoechst nuclear intensity, 48 h; Potency, µM (titrated, usually from 46.1 µM), actives largely listed as activators; actives 2.9% (n = 350,000); AID 624296; also: nearly all actives have a fitted effect of over 50% in size
Large screens that a line does not name were inactive. Shown are actives, neighbours in structure and some others; about 6.8% of the full set was active somewhere. Unless noted, calls follow the shape of the dose curve; as a rule, active = well fitted curve in the direction sought with a large enough effect; inconclusive = small, poorly fitted or top-dose-only effect, or another doubt; inactive = no such curve, though single readings can be large; an effect the other way counts as inactive or inconclusive.

Cc1cccc(CSc2nc(N)c(C#N)c(-c3cccs3)c2C#N)c1	KB-V1 cytotox 11µM, KB-3-1 cytotox inconclusive (no result: PINK1 modulator)
CCOc1ccc(OCC)c(NC(=O)CCC(=O)N2CCOc3ccccc32)c1	KB-V1 cytotox inconclusive (no result: SW480 rerep, PTAP TSG101 blk, MCF10A rerep)
CCCCCCc1cc2cc(C(=O)OCC)c(=O)oc2cc1O	PINK1 modulator inconclusive, SW480 rerep 1.3µM, MCF10A rerep inconclusive
CC(=O)Nc1ccc(NS(=O)(=O)c2ccc(-c3cnc(C4CC4)o3)cc2)cc1	none
CCOc1cc(S(=O)(=O)NCc2ccccc2)c(OCC)cc1-n1cnnn1	none
Cc1ccc(Cn2c(CNC(=O)CCc3ccccc3)nc3cccnc32)cc1	none (no result: SW480 rerep, KB-V1 cytotox, PTAP TSG101 blk, KB-3-1 cytotox, MCF10A rerep)
COc1ccc(CN2C(=O)C(NC(=O)c3ccc(C)cc3)(C(F)(F)F)N=C2c2ccccc2)cc1 (stereo not drawn)	none (no result: SW480 rerep, PTAP TSG101 blk, MCF10A rerep)
CCN(CC)S(=O)(=O)c1cnccc1N1CCN(c2cccc(Cl)c2)CC1	KB-3-1 cytotox 10.3µM, MCF10A rerep inconclusive
Nc1nc(Nc2ccccc2F)sc1C(=O)c1ccccc1	SW480 rerep inconclusive, KB-3-1 cytotox 10.3µM, MCF10A rerep inconclusive
CCCCN1CCCc2cc(CN(CCCN3CCOCC3)C(=O)Nc3ccc(CC)cc3)ccc21	none (no result: SW480 rerep, PTAP TSG101 blk, MCF10A rerep)
COc1cccc(NC(=O)c2oc3ccccc3c2NC(=O)c2ccccc2C)c1	none (no result: SW480 rerep, PTAP TSG101 blk, MCF10A rerep)
CC[C@@H](C)[C@H](NC(=O)OC(C)(C)C)c1nnc(S(=O)(=O)Cc2cc(C)ccc2C)o1	KB-V1 cytotox inconclusive, MCF10A rerep 4.11µM
COc1ccc(OC)c(N2C(=O)CC(Cc3cc(C)cc(C)c3)C2=O)c1 (stereo not drawn)	SW480 rerep inconclusive, KB-V1 cytotox inconclusive, KB-3-1 cytotox 6.51µM
CCN(CC)CCN1C(=O)/C(=C\c2ccc(Cl)c([N+](=O)[O-])c2)SC1=Nc1ccc(OC)cc1	SW480 rerep 3.66µM, KB-3-1 cytotox inconclusive, MCF10A rerep inconclusive
COc1ccc(C=CC(=O)c2ccc(OC)c(OC)c2O)cc1OC	SW480 rerep inconclusive, KB-V1 cytotox inconclusive, MCF10A rerep inconclusive
Nc1c(C(=O)Nc2ccc(Cl)cc2)sc2nc(N3CCOCC3)c3c(c12)CCCC3	MCF10A rerep 2.1µM
COc1ccc(NS(=O)(=O)c2cc(-c3cnc(C4CC4)o3)ccc2C)cc1	SW480 rerep inconclusive, KB-V1 cytotox inconclusive, KB-3-1 cytotox 13µM, MCF10A rerep 5.8µM
CCOc1ccccc1C1C2=C(COC2=O)Nc2cc3c(cc21)OCO3 (stereo not drawn)	SW480 rerep 0.92µM, KB-V1 cytotox 3.66µM, KB-3-1 cytotox 1.16µM, MCF10A rerep inconclusive
Oc1c(C(c2ccccc2F)N2CCN(Cc3ccccc3)CC2)sc2nc(-c3ccco3)nn12 (stereo not drawn)	none (no result: SW480 rerep, PTAP TSG101 blk, MCF10A rerep)
CCOC(=O)c1ccc(NC(=O)C2(c3ccccc3)CCCC2)cc1	KB-V1 cytotox 14.6µM
COc1ccccc1N1CCN(CC(=O)Nc2cc(F)ccc2C)CC1	SW480 rerep inconclusive
Cc1ccc(S(=O)(=O)Nc2ccc(SC(F)F)cc2)c(C)c1	KB-V1 cytotox 16µM, MCF10A rerep inconclusive
O=C(NC1CCCC1)C(c1ccc(F)cc1)N(C(=O)Cc1cccs1)c1ccc2c(c1)OCCO2 (stereo not drawn)	MCF10A rerep inconclusive
CCn1c(=O)c2cc(C(=O)NCCCN3CCN(c4ccc(F)cc4)CC3)sc2c2ccccc21	none (no result: SW480 rerep, PTAP TSG101 blk, MCF10A rerep)
O=C(NCC(c1cccnc1)N1CCN(Cc2ccccc2)CC1)C(=O)Nc1cccc(F)c1 (stereo not drawn)	none (no result: SW480 rerep, PTAP TSG101 blk, MCF10A rerep)
COc1ccc(CNC(=O)c2ccc(S(=O)(=O)N3CC(C)CC(C)C3)cc2)cc1OC (stereo not drawn)	KB-V1 cytotox 7.31µM
Cc1cc(C)nc(Sc2ncnc(N)c2[N+](=O)[O-])n1	SW480 rerep inconclusive, KB-3-1 cytotox inconclusive, MCF10A rerep 20.6µM
CCOC(=O)c1ccc(Oc2nc(NC(C)(C)C)nc(N(C)C)n2)cc1	SW480 rerep inconclusive, MCF10A rerep 16µM
CCCCNc1c(-c2ccc(SC(C)CC)c(OC)c2)nc2ccc(Cl)cn12 (stereo not drawn)	PINK1 modulator inconclusive, SW480 rerep 20.6µM, MCF10A rerep 23.1µM
Cc1ccc2c(c1)-c1nc(-c3ccc4c(c3)NC(=O)CO4)cc(-c3ccccc3)c1CO2	none (no result: SW480 rerep, PTAP TSG101 blk, MCF10A rerep)
CC(=O)Nc1ccc(OCC(O)CN2CCN(c3cccc(Cl)c3)CC2)cc1 (stereo not drawn)	KB-V1 cytotox 16.4µM

Bioassay records: PubChem BioAssay, National Center for Advancing Translational Sciences (NCATS)
